{
  "source": "PubChem BioAssay (NCI)",
  "note": "About 79,000 compounds went through this panel and 15% of them were active in at least one assay; those are over-represented in the sample as a whole. The source made the active and inactive calls. No stated cut-off is given here; in the data, active means growth inhibition above about 70%; inactive means the rest.",
  "data": [
    {"assay": "NCI Yeast Anticancer Drug Screen. Data for the rad50 strain (AID 155);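 further: 0% = growth of vehicle-only cultures of the same strain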", "details": "S. cerevisiae rad50 strain growth inhibition; at 50.0 µM; stronger effect = higher value", "method_in_brief": "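Genetically altered yeast (DNA repair pathway); compound treatment; growth inhibition vs vehicle ctrl.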", "values": [
      {"smiles": "Nc1ccccc1C(=O)Nc1ccccn1", "growth inhibition": "4.05% (inactive)"},
      {"smiles": "O=C(NC(=O)c1c(Cl)nc2sccn12)Nc1ccc(Cl)cc1", "growth inhibition": "-5.45% (inactive)"},
      {"smiles": "CCOC(=O)C(CCc1ccc([N+](=O)[O-])cc1)(CCc1ccc([N+](=O)[O-])cc1)C(=O)OCC", "growth inhibition": "-8.7% (inactive)"},
      {"smiles": "CCOC(=O)CCCCCCCCCC[N+](CC)(CC)CC(=O)c1ccc(NC(C)=O)cc1", "growth inhibition": "-1.05% (inactive)"},
      {"smiles": "Cc1cccc(C)c1NC(=O)C1C(=O)N(c2c(C)cccc2C)C(=O)/C1=N\\NC(N)=S", "note": "(stereo not given)", "growth inhibition": "-15.2% (inactive)"},
      {"smiles": "CCN(CC)C(=O)C(C(=O)OC)c1ccccc1", "note": "(stereo not given)", "growth inhibition": "-4.6% (inactive)"},
      {"smiles": "CC(=O)C(Cc1cccc([N+](=O)[O-])c1)Cc1cccc([N+](=O)[O-])c1", "growth inhibition": "-3.7% (inactive)"},
      {"smiles": "c1ccc(-n2nnnc2-c2nnnn2-c2ccccc2)cc1", "growth inhibition": "-7.35% (inactive)"},
      {"smiles": "COc1ccc(OC)c(NC(=O)CCC/C(CC(=O)c2ccc(O)c(OC)c2)=N\\Nc2ccc([N+](=O)[O-])cc2)c1", "growth inhibition": "-25.8% (inactive)"},
      {"smiles": "COC(=O)C1c2ccccc2CC(=O)N1N", "note": "(stereo not given)", "growth inhibition": "-2.7% (inactive)"},
      {"smiles": "C=C1C(C2(C)C=CC(=O)OC3(C)COC(=O)CC32)C(OC=O)C(OC(=O)C(O)C(C)CC)C2(C)C(c3ccoc3)CC(OC(C)=O)C12O", "note": "(stereo not given)", "growth inhibition": "7.9% (inactive)"},
      {"smiles": "O=C1OC(=O)c2c1ccc1ccccc21", "growth inhibition": "-6% (inactive)"},
      {"smiles": "Cn1c(N)c(N=Cc2ccc(Cl)cc2)c(=O)n(C)c1=O", "growth inhibition": "-9.2% (inactive)"},
      {"smiles": "COC(=O)c1cc(-c2ccc3ccccc3c2)[nH]c(=O)c1C#N", "growth inhibition": "34.4% (inactive)"},
      {"smiles": "CC1=NN(c2ccccc2)C(=O)/C1=C(\\[O-])c1ccccc1.CC1=NN(c2ccccc2)C(=O)/C1=C(\\[O-])c1ccccc1.CC1=NN(c2ccccc2)C(=O)/C1=C(\\[O-])c1ccccc1.[Fe+3]", "growth inhibition": "1.8% (inactive)"},
      {"smiles": "O=C1C(Br)=C(Br)C(=O)C2=C1C1c3ccccc3C2c2ccccc21", "growth inhibition": "98.5% (active)"},
      {"smiles": "O=C(O)Cc1ccc2ccccc2c1", "growth inhibition": "6.3% (inactive)"},
      {"smiles": "O=c1[nH]c2cc(Br)c(Br)cc2c2ccc(Br)cc12", "growth inhibition": "43% (inactive)"},
      {"smiles": "O=C(C[n+]1cccc(CO)c1)c1ccc(-c2ccc(C(=O)C[n+]3cccc(CO)c3)cc2)cc1", "growth inhibition": "22.8% (inactive)"},
      {"smiles": "O=C(O)C(c1ccc(-c2ccccc2)cc1)C1CCCCC1", "note": "(stereo not given)", "growth inhibition": "47.9% (inactive)"},
      {"smiles": "COC(=O)/C=C(/C=C1/C(C#N)=C(N)N(c2ccc(Cl)cc2)C1(C)/C(=C/C(=O)OC)C(=O)OC)C(=O)OC", "note": "(stereo not given)", "growth inhibition": "-3.15% (inactive)"},
      {"smiles": "COc1cccc(Oc2cccc[n+]2CC(C)=O)c1", "growth inhibition": "-57.5% (inactive)"},
      {"smiles": "CCOC(=O)C1=C(Nc2ccc(F)cc2)C(=O)N(C(C)(C)C)C1", "growth inhibition": "8.05% (inactive)"},
      {"smiles": "CCNc1ccc(C)cc1", "growth inhibition": "55.4% (inactive)"},
      {"smiles": "Cc1cc(O)c(/C=N/c2nc(-c3ccc([N+](=O)[O-])cc3)cs2)c(=O)o1", "growth inhibition": "58.1% (inactive)"},
      {"smiles": "Nc1ccc(S(=O)(=O)Nc2ccccn2)cc1", "growth inhibition": "-2.2% (inactive)"},
      {"smiles": "O=C(Cc1csc(N=Nc2c(O)[nH]c3ccccc23)n1)Nc1ccccc1", "growth inhibition": "-16.2% (inactive)"},
      {"smiles": "Cc1ccc(S(=O)(=O)Cc2c(C)cc(C)cc2C)cc1", "growth inhibition": "12.3% (inactive)"},
      {"smiles": "O=C1Nc2ccccc2C1O", "note": "(stereo not given)", "growth inhibition": "7.15% (inactive)"},
      {"smiles": "COC(=O)C1(OC)C(=O)NC2=C1C(=O)c1ccccc1C2=O", "note": "(stereo not given)", "growth inhibition": "-12.1% (inactive)"},
      {"smiles": "O=C(Nc1ccc(Cl)c(Cl)c1)Oc1ccc(-c2ccccc2)cc1", "growth inhibition": "73.2% (active)"},
      {"smiles": "COc1cc(/C=N/NC(N)=S)cc(OC)c1", "growth inhibition": "-4.1% (inactive)"},
      {"smiles": "CC(C)=NNC(=O)COCC(=O)NN=C(C)C", "growth inhibition": "0.25% (inactive)"},
      {"smiles": "O=S(=O)(Cl)c1cccc2c(S(=O)(=O)Cl)cccc12", "growth inhibition": "7% (inactive)"},
      {"smiles": "COc1cc(Br)c(CC2c3cc(OC)c(OC)cc3CCN2C)cc1OC", "note": "(stereo not given)", "growth inhibition": "-17% (inactive)"},
      {"smiles": "COc1ccc(C(=O)Nc2ccn(CCOC(=O)c3ccc(OC)cc3)c(=O)n2)cc1", "growth inhibition": "-25.9% (inactive)"},
      {"smiles": "CC(N=C(N)N)C(=O)O", "note": "(stereo not given)", "growth inhibition": "-11.9% (inactive)"},
      {"smiles": "CN1CCC(=O)C(c2ccccc2)(c2ccccc2)CC1", "growth inhibition": "-8% (inactive)"},
      {"smiles": "CC1(C)C(=O)OC(n2ccc(=O)[nH]c2=O)C1=O", "note": "(stereo not given)", "growth inhibition": "7.15% (inactive)"},
      {"smiles": "Fc1ccccc1C1CC(c2ccc3ccccc3c2)=Nc2ccccc2S1", "note": "(stereo not given)", "growth inhibition": "30.9% (inactive)"}
    ]},
    {"assay": "NCI Yeast Anticancer Drug Screen. Data for the mec2-1 strain (AID 157)", "details": "S. cerevisiae mec2-1 strain, at 50.0 µM, stronger effect = higher value", "method_in_brief": "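Growth inhibition is read against vehicle-treated controls after compound exposure of the mec2-1 yeast strain, which is defective in DNA damage repair or cell cycle control.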", "values": [
      {"smiles": "Nc1ccccc1C(=O)Nc1ccccn1", "growth inhibition": "-1.1% (inactive)"},
      {"smiles": "O=C(NC(=O)c1c(Cl)nc2sccn12)Nc1ccc(Cl)cc1", "growth inhibition": "-14.1% (inactive)"},
      {"smiles": "CCOC(=O)C(CCc1ccc([N+](=O)[O-])cc1)(CCc1ccc([N+](=O)[O-])cc1)C(=O)OCC", "growth inhibition": "-16.1% (inactive)"},
      {"smiles": "CCOC(=O)CCCCCCCCCC[N+](CC)(CC)CC(=O)c1ccc(NC(C)=O)cc1", "growth inhibition": "-2.35% (inactive)"},
      {"smiles": "Cc1cccc(C)c1NC(=O)C1C(=O)N(c2c(C)cccc2C)C(=O)/C1=N\\NC(N)=S", "note": "(stereo not given)", "growth inhibition": "-24.4% (inactive)"},
      {"smiles": "CCN(CC)C(=O)C(C(=O)OC)c1ccccc1", "note": "(stereo not given)", "growth inhibition": "-9.75% (inactive)"},
      {"smiles": "CC(=O)C(Cc1cccc([N+](=O)[O-])c1)Cc1cccc([N+](=O)[O-])c1", "growth inhibition": "-7.8% (inactive)"},
      {"smiles": "c1ccc(-n2nnnc2-c2nnnn2-c2ccccc2)cc1", "growth inhibition": "-5.2% (inactive)"},
      {"smiles": "COc1ccc(OC)c(NC(=O)CCC/C(CC(=O)c2ccc(O)c(OC)c2)=N\\Nc2ccc([N+](=O)[O-])cc2)c1", "growth inhibition": "-0.7% (inactive)"},
      {"smiles": "COC(=O)C1c2ccccc2CC(=O)N1N", "note": "(stereo not given)", "growth inhibition": "-8.5% (inactive)"},
      {"smiles": "C=C1C(C2(C)C=CC(=O)OC3(C)COC(=O)CC32)C(OC=O)C(OC(=O)C(O)C(C)CC)C2(C)C(c3ccoc3)CC(OC(C)=O)C12O", "note": "(stereo not given)", "growth inhibition": "-5.2% (inactive)"},
      {"smiles": "O=C1OC(=O)c2c1ccc1ccccc21", "growth inhibition": "-21.6% (inactive)"},
      {"smiles": "Cn1c(N)c(N=Cc2ccc(Cl)cc2)c(=O)n(C)c1=O", "growth inhibition": "2.35% (inactive)"},
      {"smiles": "COC(=O)c1cc(-c2ccc3ccccc3c2)[nH]c(=O)c1C#N", "growth inhibition": "35.2% (inactive)"},
      {"smiles": "CC1=NN(c2ccccc2)C(=O)/C1=C(\\[O-])c1ccccc1.CC1=NN(c2ccccc2)C(=O)/C1=C(\\[O-])c1ccccc1.CC1=NN(c2ccccc2)C(=O)/C1=C(\\[O-])c1ccccc1.[Fe+3]", "growth inhibition": "-5.75% (inactive)"},
      {"smiles": "O=C1C(Br)=C(Br)C(=O)C2=C1C1c3ccccc3C2c2ccccc21", "growth inhibition": "98.2% (active)"},
      {"smiles": "O=C(O)Cc1ccc2ccccc2c1", "growth inhibition": "13.2% (inactive)"},
      {"smiles": "O=c1[nH]c2cc(Br)c(Br)cc2c2ccc(Br)cc12", "growth inhibition": "-3.8% (inactive)"},
      {"smiles": "O=C(C[n+]1cccc(CO)c1)c1ccc(-c2ccc(C(=O)C[n+]3cccc(CO)c3)cc2)cc1", "growth inhibition": "5.35% (inactive)"},
      {"smiles": "O=C(O)C(c1ccc(-c2ccccc2)cc1)C1CCCCC1", "note": "(stereo not given)", "growth inhibition": "26.4% (inactive)"},
      {"smiles": "COC(=O)/C=C(/C=C1/C(C#N)=C(N)N(c2ccc(Cl)cc2)C1(C)/C(=C/C(=O)OC)C(=O)OC)C(=O)OC", "note": "(stereo not given)", "growth inhibition": "-11.4% (inactive)"},
      {"smiles": "COc1cccc(Oc2cccc[n+]2CC(C)=O)c1", "growth inhibition": "-10.3% (inactive)"},
      {"smiles": "CCOC(=O)C1=C(Nc2ccc(F)cc2)C(=O)N(C(C)(C)C)C1", "growth inhibition": "1.3% (inactive)"},
      {"smiles": "CCNc1ccc(C)cc1", "growth inhibition": "-4.1% (inactive)"},
      {"smiles": "Cc1cc(O)c(/C=N/c2nc(-c3ccc([N+](=O)[O-])cc3)cs2)c(=O)o1", "growth inhibition": "20.9% (inactive)"},
      {"smiles": "Nc1ccc(S(=O)(=O)Nc2ccccn2)cc1", "growth inhibition": "8.55% (inactive)"},
      {"smiles": "O=C(Cc1csc(N=Nc2c(O)[nH]c3ccccc23)n1)Nc1ccccc1", "growth inhibition": "-24.4% (inactive)"},
      {"smiles": "Cc1ccc(S(=O)(=O)Cc2c(C)cc(C)cc2C)cc1", "growth inhibition": "3.8% (inactive)"},
      {"smiles": "O=C1Nc2ccccc2C1O", "note": "(stereo not given)", "growth inhibition": "3.3% (inactive)"},
      {"smiles": "COC(=O)C1(OC)C(=O)NC2=C1C(=O)c1ccccc1C2=O", "note": "(stereo not given)", "growth inhibition": "-13% (inactive)"},
      {"smiles": "O=C(Nc1ccc(Cl)c(Cl)c1)Oc1ccc(-c2ccccc2)cc1", "growth inhibition": "88% (active)"},
      {"smiles": "COc1cc(/C=N/NC(N)=S)cc(OC)c1", "growth inhibition": "-11.2% (inactive)"},
      {"smiles": "CC(C)=NNC(=O)COCC(=O)NN=C(C)C", "growth inhibition": "-4.45% (inactive)"},
      {"smiles": "O=S(=O)(Cl)c1cccc2c(S(=O)(=O)Cl)cccc12", "growth inhibition": "2.15% (inactive)"},
      {"smiles": "COc1cc(Br)c(CC2c3cc(OC)c(OC)cc3CCN2C)cc1OC", "note": "(stereo not given)", "growth inhibition": "-25.4% (inactive)"},
      {"smiles": "COc1ccc(C(=O)Nc2ccn(CCOC(=O)c3ccc(OC)cc3)c(=O)n2)cc1", "growth inhibition": "16.9% (inactive)"},
      {"smiles": "CC(N=C(N)N)C(=O)O", "note": "(stereo not given)", "growth inhibition": "9.1% (inactive)"},
      {"smiles": "CN1CCC(=O)C(c2ccccc2)(c2ccccc2)CC1", "growth inhibition": "-8.6% (inactive)"},
      {"smiles": "CC1(C)C(=O)OC(n2ccc(=O)[nH]c2=O)C1=O", "note": "(stereo not given)", "growth inhibition": "-11.2% (inactive)"},
      {"smiles": "Fc1ccccc1C1CC(c2ccc3ccccc3c2)=Nc2ccccc2S1", "note": "(stereo not given)", "growth inhibition": "12.1% (inactive)"}
    ]}
  ]
}
